Assay outcomes as filed in PubChem BioAssay.
CRE Fsk mod: modulators of forskolin-stimulated CRE signaling in CHO cells | 71,000 compounds, 2.5% hits | CHO CRE-bla reporter (cAMP response element driving beta-lactamase), forskolin EC10, beta-lactamase ratio | Potency, µM (series often up to 38.2 µM), without a hit: at the highest dose activity change, negative = inhibition, usual class: activators; active means well fitted activation curve with a large enough effect in the signal ratio, with a control signal flat, not every such curve was filed as active; inconclusive means small, poorly fitted or top-dose-only effect, or effect the other way, or a change in a side signal; the % refers to the signal ratio; further: % of control where 0% means no effect
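CRE-bla CHO reporter cells treated with compound titration plus EC10 NKH 477 (water-soluble forskolin), incubated 3 h at 37 °C; CCF4 loading 2 h at room temperature, 460/530 nm emission ratio read, AC50 values derived for positive or negative modulators.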
15-hLO inh: 15-hLO (ALOX15) enzyme inhibition. P16050. purified 15hLO-1, xylenol orange hydroperoxide absorbance. Potency, µM (titrated, usually from 57.1 µM), inactives show at the top dose activity change, negative = inhibition, actives largely listed as inhibitors. 74,000 compounds, 1.4% hits. AID 887; further: on the % scale 0 is the no-effect control and ±100 the full control effect; nearly all actives have a fitted effect of over 55% in size
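40 nM 15hLO-1 + cpd, 15 min RT; start w/ 50 uM AA (final), 6 min RT; stop/detect w/ 200 uM XO + 300 uM Fe(II) in 50 mM H2SO4, 30 min; A573/A405. Buffer 25 mM Hepes pH 7.5, 0.01% Triton X-100. No-enzyme wells as negative control.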
ALOX15B inhib: blocks human 15-lipoxygenase 2 activity; O15296; purified 15hLO-2, xylenol orange hydroperoxide absorbance; Potency, µM (titrated, usually from 57.1 µM), inactives show top-dose activity change, negative = inhibition, hits mostly inhibitors; 110,000 compounds, 0.56% hits; AID 881; further: on the % scale 0 is the no-effect control and ±100 the full control effect; nearly all actives have a fitted effect of over 60% in size
Target sequence (O15296 whole entry, looked up): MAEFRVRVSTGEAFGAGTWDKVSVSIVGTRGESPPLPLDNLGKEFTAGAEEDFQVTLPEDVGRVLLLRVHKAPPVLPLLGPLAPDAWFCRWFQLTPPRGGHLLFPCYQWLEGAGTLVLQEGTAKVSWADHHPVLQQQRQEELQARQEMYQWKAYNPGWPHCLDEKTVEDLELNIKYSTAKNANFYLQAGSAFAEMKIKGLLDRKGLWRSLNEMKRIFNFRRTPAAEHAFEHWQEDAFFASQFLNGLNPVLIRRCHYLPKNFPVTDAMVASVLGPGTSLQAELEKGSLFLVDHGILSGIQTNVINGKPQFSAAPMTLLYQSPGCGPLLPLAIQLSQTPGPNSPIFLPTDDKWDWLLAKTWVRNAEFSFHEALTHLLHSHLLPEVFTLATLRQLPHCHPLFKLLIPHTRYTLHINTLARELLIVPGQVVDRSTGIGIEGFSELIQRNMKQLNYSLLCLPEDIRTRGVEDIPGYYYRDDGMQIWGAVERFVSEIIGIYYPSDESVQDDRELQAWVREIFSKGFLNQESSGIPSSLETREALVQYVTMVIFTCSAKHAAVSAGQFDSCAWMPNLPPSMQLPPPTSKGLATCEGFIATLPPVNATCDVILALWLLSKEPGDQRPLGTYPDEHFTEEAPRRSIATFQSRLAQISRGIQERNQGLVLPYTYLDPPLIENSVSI
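Enzyme 50 nM, AA 45 uM, 25 mM Hepes pH 7.5 + 0.01% Triton X-100; cpd preinc 15 min RT, rxn 90 min RT; stop/detect with 200 uM XO + 300 uM Fe(II) in 50 mM H2SO4, 30 min; A573/A405.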
ERK AVP block: inhibitors of vasopressin-stimulated ERK signaling pathway. 72,000 compounds, 0.99% hits. AID 995. HEK293-V1b, vasopressin-stimulated pERK AlphaScreen. Potency, µM (top dose mostly 57.5 µM), without a hit: at the highest dose activity, negative = inhibition, most hits filed as inhibitors; further: on the % scale 0 is the no-effect control and ±100 the full control effect; nearly all actives have a fitted effect of over 55% in size
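V1b-HEK293 cells; cpd 30 min 37C; 25 nM vasopressin 5 min; lyse 10 min; AlphaScreen beads 5 hr RT. Normalized to DMSO basal and 25 nM vasopressin; AC50 by Hill fit.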
Numbers without * were called inactive; ? = inconclusive; / = not tested or not shown; ! = not confirmed by another sample; [ ] = dose if it differs, or a comment. Rows were chosen to be rich in hits. Some 3.2% of all compounds tested hit in one or more screens of this group. Unless noted, the call rests on the fitted dose curve; in most records, active means well fitted inhibition curve with a large enough effect; inconclusive means small, poorly fitted or top-dose-only effect; inactive means no such curve, though single readings can be large or run the other way. Potency means the concentration at half of the fitted maximal effect.

SMILES	CRE Fsk mod	15-hLO inh	ALOX15B inhib	ERK AVP block
CN(C)Cc1ccccc1-c1nc(N2CCOCC2)c2ccccc2n1	?	3%	3%	14%
CC1(C)Cc2c(c(N3CCCC3)[nH]c(=S)c2C#N)CO1	/	/	-7%	/
Cc1noc(C)c1-c1cc(NC2CCNCC2)ncn1	6%	16µM*	-5%	18%
CN(C)Cc1ccc(-c2cc3onc(-c4ccccc4)c3c(=O)n2C)cc1	-11%[7.6 µM]	8%[11.4 µM]	7%[11.4 µM]	-19%[11.5 µM]
CCn1c2ccccc2c2nnc(SCC(=O)c3ccccc3)nc21	3.2µM*	5%	-11%	20µM*
Cc1nc2ccccc2c2oc(C(=O)N3CCc4ccccc4C3)cc12	?	20µM*	-2%	7.9µM*
CC(C)c1cccc2nc3c(c([Si](C)(C)C)c12)Cn1c-3cccc1=O	13µM*	/	-17%	35%
CCOC(=O)N1CCc2c(sc3c2C(=O)NC(c2ccccc2)N3)C1 (configuration not stated)	8%	-26%	-18%	?
Clc1ccccc1/C=N/c1cc(-c2ccccc2)nn1-c1ccccc1	/	/	1%	/
O=C1OC(=O)[C@@H]2[C@@H]1[C@@H]1CC[C@H]2O1	3.2µM*!	19%	3%	-14%
CCOC(=O)c1c(C)[nH]c(C(C)=O)c1C	?	-1%	-6%	?
O=c1oc2c3c4c(cc2c2c1CCC2)OCCN4CCC3	13µM*	?	-24%	5%
O=C(O)CCc1ccc(-c2ccccc2)n1Cc1ccco1	-13%	-7%	-7%	-13%
N#C/C(=C1\CCCN1)c1ccc2ccccc2n1	-7%	-24%	-8%	16µM*
Cc1ccn(C(=O)c2cc3c(C)nn(-c4ccccc4)c3s2)n1	/	/	5%	/
Cc1cc(Nc2ccccc2)nc(-c2ccccc2O)n1	-3%	-20%	19%	32µM*
CCOC(=O)C1=C(O)/C(=C\c2cccc(OC)c2)N=C1C	/	/	-24%	/
CCCCNC(=O)c1ccc2nc(-c3ccco3)c(-c3ccco3)nc2c1	?	5µM*	/	-29%
CC1=CC(C)(C)Nc2ccc(OC(=O)C(Cc3ccccc3)N3C(=O)c4ccccc4C3=O)cc21 (configuration not stated)	/	/	-3%	/
Cn1cccc1C(=O)N1CCC2(CCN(C(=O)Nc3cccc(F)c3)CC2)CC1	-7%	-2%	3%	0%
Cc1nc(Nc2ccccc2)c2nc(-c3ccccc3)n(CCN3CCOCC3)c2n1	7.9µM*	20µM*	36%	-41%
COc1ccc(Oc2ncc3nc(-c4ccc(OC)cc4)c(=O)n(CCC#N)c3n2)cc1	?	14%	-3%	-6%
CSc1nnc2c3cc(C)ccc3n(Cc3ccccc3)c2n1	2µM*	-10%	?	-5%
O=C(Nc1ccc2c(c1)OCO2)c1cnn2c(C(F)(F)F)cc(-c3ccco3)nc12	5µM*	3%	5%	-19%
COc1ccc(C2C3=C(Nc4ncnn42)c2ccccc2CCC3)cc1 (configuration not stated)	17%	-5%	4%	-2%
SMILES	CRE Fsk mod	15-hLO inh	ALOX15B inhib	ERK AVP block
CSc1nc(N2CCOCC2)c2ccccc2n1	10µM*	1%	5%	-15%
O=C(NC1CCCCC1)c1cc2nc3c(c(C(F)(F)F)n2n1)CCCC3	13µM*	-9%	8%[2.29 µM]	-4%
COc1ccc(Nc2nc(N)nc(C(F)(F)F)n2)c(OC)c1	13µM*	8%	8%	-22%
CC(C)(O)C1CC[C@@]2(C)C3CCC4[C@@]5(C)CCCC(C)(C)C5C(O)C[C@]4(C)[C@]3(C)CC[C@@H]12 (some centres not stated)	/	4%	3%	5%
Cc1ccco1	-6%	0%	-5%	-22%
COc1ccccc1CN1CCCC2(CCN(C(=O)c3cccc(F)c3)CC2)C1	-6%	2%	-2%	-8%
COc1ccc(Oc2ncc3nc(-c4cccs4)c(=O)n(CCC#N)c3n2)cc1	?	3%	-12%	-20%
COC(=O)[C@H](N)Cc1ccc(Cl)cc1	5%	8%	18%	6%
COc1cccc(-c2nn(C)c3sc(C(=O)NCc4ccc5c(c4)OCO5)cc23)c1	2.5µM*	-16%	-6%	-14%
c1ccc(-n2c(SCc3ccncc3)nnc2-c2ccco2)cc1	15%	11%	4%	-27%
CCCCC1CN2C(CCC(C)C2c2ccc(Br)cc2)C(=O)O1 (configuration not stated)	/	7%[11.4 µM]	/	-9%[11.5 µM]
